Results on five compounds are retold here after PubChem BioAssay (NCI).

Among the test systems are SR leukemia; RPMI-8226 leukemia; OVCAR-8 ovarian; OVCAR-5 ovarian; OVCAR-4 ovarian; SK-OV-3 ovarian; IGROV1 ovarian; OVCAR-3 ovarian; HS 578T breast; NCI/ADR-RES ovarian; BT-549 breast; MDA-MB-435 melanoma; SW-620 colon; MCF7 breast; HCT-116 colon; HCC-2998 colon; KM12 colon; T-47D breast.
What all share (assay): NCI-60 one-dose screen, 48 h (100 = growth as untreated, 0 = no growth, -100 = all killed)
What all share (settings): 10 µM unless noted

Where “and” joins values, the source holds several entries; their conditions need not be identical. Equal entries are not always repeated. Compounds without any hit were thinned out: in the full panel of roughly 83,000, 20% have a hit.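 96-well plates, one dose, 48 hours. Percent growth reported; active if below 10.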 Calls of active or inactive are those of the source.

As to `CCCCCCCCCCCCCCCCOc1ccc(C)cc1`, the growth in the experiment on SR leukemia was 97.9% (inactive); with RPMI-8226 leukemia it was 118% (inactive); with OVCAR-8 ovarian, 106% (inactive); with OVCAR-5 ovarian, 99.9% (inactive); with OVCAR-4 ovarian it was 99.8% (inactive); with SK-OV-3 ovarian, 108% (inactive). Besides, the growth was 127% (inactive) with IGROV1 ovarian; 108% (inactive) in the experiment with OVCAR-3 ovarian; 110% (inactive) with HS 578T breast; 103% (inactive) with NCI/ADR-RES ovarian; 112% (inactive) in the experiment on BT-549 breast; 111% (inactive) in the experiment on MDA-MB-435 melanoma. For the same compound, the growth in the experiment with SW-620 colon was 101% (inactive); in the experiment on MCF7 breast it was 102% (inactive); in the experiment with HCT-116 colon, 108% (inactive); with HCC-2998 colon, 105% (inactive); in the experiment with KM12 colon, 108% (inactive).
As to `O=C(/C=C\c1ccnc2ccccc12)c1ccc([N+](=O)[O-])cc1`, the growth with SR leukemia was 6.51% (active); in the experiment on RPMI-8226 leukemia it was 31.1% (inactive) and -26.4% (active); with OVCAR-8 ovarian, 99.1% (inactive) and 73.5% (inactive); in the experiment on OVCAR-5 ovarian, 89.4% (inactive) and 96.3% (inactive); with OVCAR-4 ovarian, 85.3% (inactive) and 63.1% (inactive); with SK-OV-3 ovarian, 95% (inactive) and 89.6% (inactive). In addition, the growth in the experiment with IGROV1 ovarian is 108% (inactive) and 92.9% (inactive); in the experiment on OVCAR-3 ovarian, 100% (inactive) and 87.8% (inactive); in the experiment on HS 578T breast, 107% (inactive) and 88.6% (inactive); in the experiment on NCI/ADR-RES ovarian, 81.6% (inactive) and 67.4% (inactive); in the experiment on T-47D breast, 70.3% (inactive) and 59.3% (inactive); in the experiment on MDA-MB-435 melanoma it was 93.2% (inactive) and 46.5% (inactive). The growth in the experiment with SW-620 colon is 80.6% (inactive) and 6.55% (active); in the experiment on MCF7 breast, 75.8% (inactive) and 25.4% (inactive); in the experiment on HCT-116 colon, 0.905% (active) and -94% (active); in the experiment on HCC-2998 colon, 82.7% (inactive); in the experiment on KM12 colon, 83.3% (inactive) and 33.1% (inactive).
As to `O=C(Cc1cccc2ccccc12)N/N=C/c1ccc2c(c1)CCC2`, the growth with SR leukemia was 23% (inactive); in the experiment on RPMI-8226 leukemia it was 75.1% (inactive); in the experiment with OVCAR-8 ovarian it was 72.3% (inactive); in the experiment on OVCAR-5 ovarian it was 80.9% (inactive); with OVCAR-4 ovarian, 104% (inactive); in the experiment on SK-OV-3 ovarian, 83.2% (inactive). The growth in the experiment on IGROV1 ovarian was 47.8% (inactive); in the experiment with OVCAR-3 ovarian, 75.8% (inactive); in the experiment on HS 578T breast it was 85.3% (inactive); in the experiment on NCI/ADR-RES ovarian it was 31% (inactive); in the experiment on BT-549 breast, 92.5% (inactive); in the experiment with MDA-MB-435 melanoma, 7.56% (active). Besides, the growth in the experiment on SW-620 colon was 54.8% (inactive); with MCF7 breast it was 80.5% (inactive); in the experiment with HCC-2998 colon, 81.9% (inactive); in the experiment on KM12 colon it was 54.3% (inactive).
Consider `c1ccc2cc(C[n+]3ccn(Cc4ccc5ccccc5n4)c3)ccc2c1`, for which the growth with SR leukemia was -3.69% (active) and 31.5% (inactive); in the experiment with RPMI-8226 leukemia, 3.76% (active) and 13.1% (inactive); in the experiment on OVCAR-8 ovarian it was 1.74% (active) and 23.8% (inactive); in the experiment with OVCAR-5 ovarian, 13.4% (inactive) and 50.9% (inactive); in the experiment with OVCAR-4 ovarian it was 11.5% (inactive) and 33.7% (inactive); in the experiment with IGROV1 ovarian, 11.6% (inactive) and 25.1% (inactive). The growth in the experiment on OVCAR-3 ovarian was -1.69% (active) and 21.7% (inactive); in the experiment on HS 578T breast, 27.8% (inactive) and 33% (inactive); with NCI/ADR-RES ovarian, 103% (inactive) and 102% (inactive); in the experiment with T-47D breast, -5.71% (active) and 13.1% (inactive); in the experiment on BT-549 breast it was -15.9% (active) and 12.2% (inactive); in the experiment with MDA-MB-435 melanoma it was 4.58% (active) and 19.6% (inactive). Moreover, the growth in the experiment with SW-620 colon is 18.9% (inactive) and 56.4% (inactive); in the experiment on MCF7 breast, 9.04% (active); in the experiment with HCT-116 colon, 2.66% (active); with HCC-2998 colon, 11.1% (inactive) and 30.9% (inactive); with KM12 colon, -7.63% (active) and 12.6% (inactive).
Take `CCC(C)C1(C2CCCC2)NC(=O)NC1=O` (centres undefined): the growth was 92% (inactive) in the experiment with SR leukemia; 93.9% (inactive) and 106% (inactive) in the experiment with RPMI-8226 leukemia; 108% (inactive) and 99.9% (inactive) with OVCAR-8 ovarian; 111% (inactive) and 105% (inactive) in the experiment with OVCAR-5 ovarian; 102% (inactive) in the experiment with OVCAR-4 ovarian; 117% (inactive) and 119% (inactive) in the experiment on IGROV1 ovarian. Moreover, the growth is 106% (inactive) and 115% (inactive) with OVCAR-3 ovarian; 107% (inactive) and 103% (inactive) in the experiment with HS 578T breast; 109% (inactive) and 104% (inactive) in the experiment on NCI/ADR-RES ovarian; 97.1% (inactive) and 98.3% (inactive) in the experiment on T-47D breast; 107% (inactive) with BT-549 breast; 121% (inactive) and 102% (inactive) with MDA-MB-435 melanoma. The growth in the experiment with SW-620 colon is 112% (inactive) and 98.9% (inactive); in the experiment with MCF7 breast, 99.3% (inactive) and 97.3% (inactive); in the experiment on HCT-116 colon it was 100% (inactive) and 112% (inactive); in the experiment with HCC-2998 colon, 103% (inactive) and 102% (inactive); in the experiment on KM12 colon, 106% (inactive) and 111% (inactive).
